In the supplement of paper PMC3898565:
“And” between values parts separate entries of the source, which are not always exact repeats. Equal entries are not always repeated. ± gives the uncertainty stated by the source.

System: U87
Assay: cell viability relative to vehicle control; higher = less growth inhibition (less active)
Conditions: 10 µM; 72 h
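Further: viable cell number estimated from Alamar Blue fluorescence read at 560/90, part of a single-dose primary screen of an FDA-approved drug library.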

Compound | cell viability
COc1ccc2[nH]cc(C3=CCNCC3)c2c1 | 105 ± 2.3%
Cc1ncc2n1-c1ccc(Cl)cc1C(c1ccccc1F)=NC2 | 102.2 ± 0.87%
CC(NC(C)(C)C)C(=O)c1cccc(Cl)c1 (centres undefined) | 105% and 107%
NC(=O)OCCCc1ccccc1 | 104 ± 1.9%
C[N+]1(C)CCN(c2ccccc2)CC1 | 96.62 ± 0.74%
C[N+]1(CCC(C(N)=O)(c2ccccc2)c2ccccc2)CCCCC1 | 102 ± 1.4%
OC1CCCCC1N1CCC(c2ccccc2)CC1 (centres undefined) | 95 ± 2.2%
Cc1nnc2n1-c1ccc(Cl)cc1C(c1ccccc1)=NC2 [Alprazolam] | 89.23 ± 0.4%
C[C@]12CC[C@H](O)CC1=CC[C@@H]1[C@@H]2CC[C@]2(C)C(=O)CC[C@@H]12 | 116 ± 9.3%
COc1cc2c(cc1OC)[C@@]13CCN4CC5=CCO[C@H]6CC(=O)N2[C@H]1[C@H]6[C@H]5C[C@H]43 [Brucine] | 107 ± 1.1%
c1ccc2c(c1)Nc1ccccc1S2 | 110.5 ± 0.17%
CS(=O)(=O)Nc1ccc(Cc2noc(-c3ccc4[nH]cc(CCN)c4c3)n2)cc1 | 106 ± 1.2%
c1cncc([C@@H]2CCCN2)c1 [Nornicotine] | 111 ± 3.4%
O=C1Nc2ccc(Cl)cc2C(c2ccccc2Cl)=NC1O (centres undefined) [Lorazepam] | 105.6 ± 0.26%
CC(C)CC(N(C)C)C1(c2ccc(Cl)cc2)CCC1 (centres undefined) | 108 ± 1.9%
CNC1CC(c2ccc(Cl)c(Cl)c2)c2ccccc21 (centres undefined) [Indatraline] | 99.93 ± 0.57%
COc1cc(N)c(Cl)cc1C(=O)NC1CN2CCC1CC2 (centres undefined) [Zacopride] | 101.7 ± 0.79%

Compound | cell viability
C[C@]12CCC(=O)C=C1CC[C@@H]1[C@@H]2CC[C@@]2(C)[C@H]1CC[C@]2(C)O [Methyltestosterone] | 66.4 ± 2.3%
C[C@]12C/C(=C/O)C(=O)C[C@@H]1CC[C@@H]1[C@@H]2CC[C@@]2(C)[C@H]1CC[C@]2(C)O [Oxymetholone] | 113 ± 2.5%
CC[C@@H](C(N)=O)N1CCCC1=O | 110 ± 12%
CC(C)[C@]12O[C@H]1[C@@H]1O[C@]13[C@]1(O[C@H]1C[C@H]1C4=C(CC[C@@]13C)C(=O)OC4)[C@@H]2O | 26.3 ± 2.5%
C[C@]12CC[C@H](O)CC1=CC[C@@H]1[C@@H]2CC[C@@]2(C)[C@H]1CC[C@]2(C)O | 127 ± 3.6%
CC(O)(CS(=O)(=O)c1ccc(F)cc1)C(=O)Nc1ccc(C#N)c(C(F)(F)F)c1 (centres undefined) | 103 ± 1.5%
Oc1ccc2c3c1O[C@H]1c4[nH]c5ccccc5c4C[C@@]4(O)[C@@H](C2)N(CC2CC2)CC[C@]314 [Naltrindole] | 105 ± 3%
NCCc1ccccn1 | 104 ± 1.4%
C[C@]12CC[C@H]3[C@@H](CCC4=CC(=O)CC[C@@]43C)[C@@H]1CC[C@@H]2O [Testosterone] | 107 ± 1.6%
C[C@H]1CCC[C@H](O)CCCCCc2cc(O)cc(O)c2C(=O)O1 | 107 ± 2.7%
C[C@]12Cc3c[nH]nc3C[C@@H]1CC[C@@H]1[C@@H]2CC[C@@]2(C)[C@H]1CC[C@]2(C)O [Stanozolol] | 107 ± 2.4%
C[C@]12CC[C@H]3[C@@H](CCC4=CC(=O)CC[C@@H]43)[C@@H]1CC[C@@H]2O [Nandrolone] | 101.5 ± 0.8%
CCCCCCCCCOc1ccc2[nH]cc(CCN)c2c1 [5-Nonyloxytryptamine] | 37.1 ± 1.2%
CC(C)CC(N(C)C)C1(c2ccc(Cl)cc2)CCC1 (centres undefined) [Sibutramine] | 111.8 ± 0.39%
Oc1cc2c(cc1O)[C@H]1c3ccccc3CN[C@@H]1CC2 | 109 ± 1.4%
CC[C@@H]1C=CC=CC[C@H](C)[C@@H](O)[C@@H](C)C(=O)[C@H](C)[C@@H](O)[C@H](C)C(=O)[C@H](C)[C@@H](O)[C@H](C)C=CC(=O)O[C@H]2[C@@H](C)[C@@H](CC1)O[C@@]1(CC[C@@H](C)[C@@H](C[C@H](C)O)O1)[C@@H]2C | 109 ± 11%
O=C1CN=C(c2ccccc2)c2cc([N+](=O)[O-])ccc2N1 [Nitrazepam] | 103.3 ± 0.55%
